Data published in ChEMBL document CHEMBL4513216, “Probing the Open Global Health Chemical Diversity Library for Multistage-Active Starting Points for Next-Generation Antimalarials” (ACS Infect Dis, 2020).
About 2,100 (3.2%) of roughly 65,000 compounds showed an effect of 50% or more. The median lay at about -52%. For the sample, strong results were picked, then their nearest neighbours and some compounds at random.

system: Plasmodium falciparum; assay: Screen against P. falciparum Asexual Blood Stage (ABS), at 5uM; type: functional, Dd2; details: tested at 5 uM

Compound | INHIBITION [%]
Cc1ccc(C(=O)N2CCOC3(CCCC3)C2)c(=O)[nH]1 | -106
O=c1[nH]c(NC2CCCC2)nc2nccc(-c3ccsc3)c12 | 68.5
Cc1ccc(S(=O)(=O)c2ncccc2CN2CCN(C)CC2)cc1 | 24.6
CCN(CC)CCNc1ncc(-c2cc(C)no2)c(-c2ccoc2C)n1 | 61.9
Cc1cnc(N2C[C@@H]3[C@@H](C2)OCC(=O)N3CCN(C)C)nc1 | -122
FC(F)(F)c1cccc(C2(CNCc3ccncc3)CCOCC2)c1 | 51
Cc1cccc(CSc2ncc(Br)c(C(=O)O)n2)c1 | -52.3
CN(C)CC1CN(Cc2nc(-c3cccnc3)no2)CCO1 (configuration not stated) | -51.1
c1cnn(Cc2cnc3n2CCN(CC2CCCCC2)C3)c1 | 4.97
O=C(NCCC1=CCCCC1)NC1CCCc2c1cnn2CCO (configuration not stated) | -134
CC(C)(CNC(=O)COc1cccc(F)c1)C(N)=O | 60.6
CC(C)n1cc(C(=O)NCCN(C)C)c2n[nH]c(=O)c-2c1 | -36.6
Cc1cc2n(n1)CC(CNC1CCN(Cc3ccncc3)CC1)CN2 (configuration not stated) | -0.937
Cc1cccc(C(CNC(=O)NCc2cc[nH]n2)N2CCOCC2)c1 (configuration not stated) | 53
COc1ccc(Oc2ccc(C(F)(F)F)cn2)cc1CN1CCCC1 | 51.7
COc1ccsc1C(=O)N1CCCC(n2cncn2)C1 (configuration not stated) | -121
CC(C)CC(NCc1ccsc1)c1ccccn1 (configuration not stated) | 60
CN(C)CCOCC1CN(CCN(C)C)Cc2ccnn2C1 (configuration not stated) | -8.37
COc1ncccc1CN1C[C@H]2C[C@@H](C(=O)NCC3CC3)N(C)[C@H]2C1 | 51.2
CC(C)NC(=O)C1CCC2(CCN(Cc3cnn(C)c3)CC2)CO1 (configuration not stated) | -63.9
Cc1noc(C)c1CN1CCO[C@H]2CN(Cc3cccc(F)c3)C[C@H]21 | -32.1
Cc1cc(CNCC2(O)CCOCC2)ccc1F | 16.2
COC(=O)CCC(=O)NCc1cccnc1N1CCc2ccccc2C1 | 58.5
CC(C)NC(=O)C1(Cc2ccccc2-c2cccs2)CCNC1 (configuration not stated) | 68.3

Compound | INHIBITION [%]
Cc1csc(N2CCCN(c3cc(C)nc(C)c3C#N)CC2)n1 | -45.8
Cc1cccc(C(=O)Nc2cccc3c2CCCC3)n1 | -253
COc1ccc(OC)c(CN2CCC(c3cc(O)nc(C)n3)C2)c1 (configuration not stated) | -1.68
Cc1cc(O)c(OCC(=O)Nc2nc3c(s2)CCCCC3)cn1 | -94.4
Cc1nc(Nc2cnccn2)cc(C2CN(C(C)C)C2)n1 | -131
NCC(=O)N1CCCC(c2cncc(Nc3ncccn3)n2)C1 (configuration not stated) | -81.1
O=C(CCN1CCCC1c1cccc2c1OCCO2)N1CCOCC1 (configuration not stated) | -24.9
CC(=O)c1cc(CN2C[C@@H]3CC[C@H]2CN(S(=O)(=O)N(C)C)C3)cs1 | -60.2
c1coc(-c2[nH]c3ncccc3c2CN2CCCOCC2)c1 | -12.7
OC(CN1CCN(CCOCC(F)(F)F)CC1)c1ccccc1 (configuration not stated) | -64.4
O=c1occ(CN2CCSCC2)c(O)c1CN1CCCC1 | -7.27
CN(Cc1ccco1)C[C@H]1OC[C@@H]2CCN(Cc3ccsc3)C[C@@H]21 | 67.3
CCn1nc2c(cc1=O)CN(Cc1nc(CCOC)no1)CC2 | -151
Cc1nc(-c2ccc(F)cc2)cc(C2CCNCC2)n1 | -33.4
Cc1[nH]c2ccccc2c1-c1ccnc(N[C@H](CO)CC(C)C)n1 | 51.9
Cc1nccn1CCCn1cncc1-c1ccc2c(c1)CCC(C)N2C (configuration not stated) | 66.4
COCCO[C@H]1CCN(Cc2ccsc2)[C@H]1Cc1cccnc1 | 14.6
Cc1c(C)n(Cc2ccncc2)c2nc3c(c(N)c12)CCCCCC3 | 28.3
O=C1CCCCCN1Cc1ncnn1Cc1c(F)cccc1Cl | -29.5
CN(C)C(CNCc1nc(-c2ccsc2)no1)c1cccc(F)c1 (configuration not stated) | -31.3
CCN(C)S(=O)(=O)NCC1CCN(Cc2ccccc2C)CC1 | 11.6
c1ncc2c(n1)CN(Cc1nc(-c3ccsc3)no1)CC2 | -41.7
CC(=O)N1CCCC(c2ccccn2)C1 (configuration not stated) | -11.9
O=C(CCO)N1CCC2(CCc3ccc(-c4ccoc4)cc32)CC1 | -76.5

Compound | INHIBITION [%]
O=C1CC[C@H]2CN(Cc3ccc(Cl)s3)CC[C@H]2N1CCc1c[nH]cn1 | 66.6
COC(=O)CNCC1(O)CCCN(Cc2cccc(F)c2F)C1=O (configuration not stated) | -51
Cc1nc(N2CCCC2)nc2c1CN(C(C)C)CC2 | -36.3
Cc1ccc2nc(C3CCCN3Cc3nnc(C)s3)[nH]c2c1 (configuration not stated) | -102
CN(C)CC1CSCCCN1C(=O)c1ccc(-c2ccccc2)cc1 (configuration not stated) | 6.37
O=C(NCc1ccccn1)[C@@H]1COC[C@H]2CN(c3ncccn3)C[C@H]21 | -20.1
CCCN1CCC(NC(=O)c2csc(C)c2-c2ccccc2)CC1 | 28.9
Cc1cc2c(cc1Cl)C=CC1(CCN(CC(=O)N3CCOCC3)CC1)O2 | 67.6
COCCN1CCN(Cc2c(C)noc2C)Cc2ccc(C)nc21 | -54
CCc1cc(C(=O)N2Cc3ccccc3OC3(CCOCC3)C2)on1 | -33.7
CC(C)OCCN1CCC(Nc2ncccn2)CC1 | -102
Cc1cccc(COc2ccc(C(C)N)cc2)c1 (configuration not stated) | 8.28
CC(=O)N1[C@H](CN(C)C)C[C@@H]2CN(C(=O)c3ccno3)CC[C@@H]21 | 22.2
CCOCCN1CCN(CCOCC(F)(F)F)CC1 | -38.7
c1cnc(N2CC3(CCN(CC4CCOC4)CC3)c3ccccc32)nc1 (configuration not stated) | -5.4
Cc1cnc(C(=O)N2Cc3cc(Cl)ccc3OC3(CCOCC3)C2)cn1 | -30.5
Cc1cc(N2CCCN(c3ccnc(C)c3)CC2)ccn1 | -86.7
CC(C)CC(C)NC1CCN(c2ccc(-c3cscn3)cc2)CC1 (configuration not stated) | -115
Cc1nc(CN2CCN(CCCc3nc4ccccc4o3)CC2)no1 | -77.4
Cc1cc(CNC(=O)c2cnoc2C)c(C)o1 | -78
CC(C)CC1CC(=O)Nc2c1cnn2Cc1ccco1 (configuration not stated) | -129
CCn1cnnc1CNC(=O)N1CCN(c2ccccc2Cl)CC1 | -79.9
Cc1ccc(N2CCC3(CCN(Cc4ccccn4)CC3)CC2)nn1 | -21.1
COc1ccc(COCC(O)CNC(=O)c2ccncc2)cc1 (configuration not stated) | -119
